The list is not random: actives were taken first. Their share in the collection is about 0.9%.
PPARg SRC2 recr: agonists of SRC-2 recruitment by human PPARgamma | PPARgamma LBD-SRC-2 recruitment, biochemical | activation, % at 8 µM | 200,000 compounds, 0.34% hits | AID 1032; in the data active means activation above about 22%;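 further: 0% = vehicle and 100% = reference agonist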
SRC3 TRFRET art: flags TR-FRET format artefacts in PPARgamma SRC-3 recruitment agonist screen | TR-FRET artefact counter-screen, PPARgamma/SRC-3 format; active compounds read high | TR-FRET ratio at 8 µM | 99,000 compounds, 0.39% hits | AID 1048
TR-FRET SRC-2 ct: flags TR-FRET format artefacts in PPARgamma SRC-2 recruitment agonist screen. TR-FRET artefact counter-screen; active compounds read high. TR-FRET ratio at 8 µM. 200,000 compounds, 0.4% hits. AID 1049
PPARg SRC-3 ag: PPARgamma-driven SRC-3 recruitment agonism | biochemical PPARgamma/SRC-3 coactivator recruitment assay | P37231 | 200,000 compounds, 0.26% hits | activation, % at 8 µM; in the data active means activation above about 23%;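 further: 0% = DMSO and 100% = reference agonist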
PPARg SRC1 recr: PPARgamma-driven SRC-1 recruitment agonism; PPARgamma-SRC-1 coactivator recruitment biochemical assay; 200,000 compounds, 0.41% hits; AID 631; activation, % at 8 µM; P37231; in the data active means activation above about 19%;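 further: 0% = DMSO and 100% = reference agonist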
SRC1 TRFRET art: TR-FRET artefact, counter-screen to PPARgamma/SRC-1 agonist assay; AID 1051; 99,000 compounds, 0.34% hits; TR-FRET ratio at 8 µM; TR-FRET detection artefact counter-screen, emission ratio; active compounds read high; in the data active means TR-FRET ratio above about 2300
PPARg SRC2 conf: confirmation of agonists of SRC-2 recruitment by human PPARgamma; shares compounds with PPARg SRC-3 ag; biochemical SRC-2 recruitment by PPARgamma; activation, % at 8 µM; 790 compounds, 52% hits; in the data active means activation above about 22%;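 further: 0% = vehicle alone and 100% = reference agonist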
PPARg SRC1 ag: confirmation of agonists of SRC-1 recruitment by human PPARgamma; shares compounds with PPARg SRC-3 ag; AID 1300; activation, % at 8 µM; 790 compounds, 43% hits; PPARgamma–SRC-1 coactivator recruitment biochemical assay; in the data active means activation above about 20%;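 further: 0% = vehicle wells and 100% = reference agonist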
PPARg SRC3 conf: human PPARgamma SRC-3 recruitment agonism, confirmation; biochemical PPARgamma-SRC-3 coactivator recruitment, agonist mode; activation, % at 8 µM; shares compounds with PPARg SRC-3 ag; 790 compounds, 29% hits; in the data active means activation above about 24%;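 further: 0% = vehicle wells and 100% = reference agonist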
Target sequence (P37231 whole entry, looked up): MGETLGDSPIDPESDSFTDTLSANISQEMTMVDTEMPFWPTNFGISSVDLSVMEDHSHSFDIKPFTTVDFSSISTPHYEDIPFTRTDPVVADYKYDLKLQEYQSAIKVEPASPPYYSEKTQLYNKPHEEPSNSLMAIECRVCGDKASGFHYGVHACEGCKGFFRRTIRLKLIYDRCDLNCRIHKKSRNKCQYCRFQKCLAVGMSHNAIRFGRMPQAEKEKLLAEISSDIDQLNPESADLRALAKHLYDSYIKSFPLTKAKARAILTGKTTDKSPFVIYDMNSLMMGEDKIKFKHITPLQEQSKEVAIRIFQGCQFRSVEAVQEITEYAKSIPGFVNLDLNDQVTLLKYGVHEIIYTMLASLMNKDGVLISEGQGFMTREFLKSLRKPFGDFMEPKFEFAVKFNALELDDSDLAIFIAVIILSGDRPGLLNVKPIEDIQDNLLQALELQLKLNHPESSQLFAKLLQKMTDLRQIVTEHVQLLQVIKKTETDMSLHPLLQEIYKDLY
Target sequence (Q9Y6Q9 whole entry, looked up): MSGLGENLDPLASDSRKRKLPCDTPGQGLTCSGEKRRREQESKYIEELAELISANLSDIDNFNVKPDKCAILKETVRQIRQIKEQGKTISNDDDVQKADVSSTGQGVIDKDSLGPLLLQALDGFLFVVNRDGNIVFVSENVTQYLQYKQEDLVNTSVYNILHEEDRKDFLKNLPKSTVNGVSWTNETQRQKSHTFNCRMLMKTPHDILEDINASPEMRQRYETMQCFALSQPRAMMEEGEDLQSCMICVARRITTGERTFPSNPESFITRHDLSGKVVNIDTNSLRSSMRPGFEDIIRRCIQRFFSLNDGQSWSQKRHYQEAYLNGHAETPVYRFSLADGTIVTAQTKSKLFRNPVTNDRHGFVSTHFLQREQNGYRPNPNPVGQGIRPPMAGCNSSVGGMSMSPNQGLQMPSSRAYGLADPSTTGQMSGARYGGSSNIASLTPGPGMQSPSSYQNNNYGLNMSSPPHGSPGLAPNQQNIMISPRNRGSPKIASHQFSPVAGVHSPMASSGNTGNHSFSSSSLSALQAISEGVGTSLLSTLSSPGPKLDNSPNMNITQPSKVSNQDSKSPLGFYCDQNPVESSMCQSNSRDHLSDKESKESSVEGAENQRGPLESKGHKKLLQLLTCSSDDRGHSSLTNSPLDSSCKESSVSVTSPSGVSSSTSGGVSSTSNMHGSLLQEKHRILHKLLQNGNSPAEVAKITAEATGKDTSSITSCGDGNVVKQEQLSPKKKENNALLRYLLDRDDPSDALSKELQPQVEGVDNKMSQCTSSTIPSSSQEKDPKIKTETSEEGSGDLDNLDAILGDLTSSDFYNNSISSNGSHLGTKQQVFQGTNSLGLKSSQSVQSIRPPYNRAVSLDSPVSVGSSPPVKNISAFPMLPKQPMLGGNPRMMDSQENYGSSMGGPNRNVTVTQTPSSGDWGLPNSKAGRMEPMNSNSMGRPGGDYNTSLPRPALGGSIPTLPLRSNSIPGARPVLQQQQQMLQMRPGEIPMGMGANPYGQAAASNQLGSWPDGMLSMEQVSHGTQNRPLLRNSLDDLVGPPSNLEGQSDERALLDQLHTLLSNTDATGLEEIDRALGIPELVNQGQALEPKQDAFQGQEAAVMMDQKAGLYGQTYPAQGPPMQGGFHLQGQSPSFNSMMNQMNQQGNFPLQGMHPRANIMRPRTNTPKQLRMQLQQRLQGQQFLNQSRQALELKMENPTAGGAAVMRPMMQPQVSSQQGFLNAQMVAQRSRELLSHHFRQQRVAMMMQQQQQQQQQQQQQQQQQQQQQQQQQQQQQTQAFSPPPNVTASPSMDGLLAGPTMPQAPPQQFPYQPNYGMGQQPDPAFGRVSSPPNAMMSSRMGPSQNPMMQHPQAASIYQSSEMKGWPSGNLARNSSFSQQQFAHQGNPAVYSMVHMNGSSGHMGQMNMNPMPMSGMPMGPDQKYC
The depositor's hits bear a star. Unless noted, no stated cut-off is given here; in the data, active means TR-FRET ratio above about 2000; inactive means the rest.

What do the screens show for `CCN(CC)c1ccc(/C=C2/C(=O)ON=C2C)cc1`?
PPARg SRC2 recr: 11.4; SRC3 TRFRET art: 1737; TR-FRET SRC-2 ct: 1519; PPARg SRC-3 ag: 25.9*; PPARg SRC1 recr: 18.0; SRC1 TRFRET art: 2156; PPARg SRC2 conf: 15.2; PPARg SRC1 ag: 10.8; PPARg SRC3 conf: 14.1

How did Fc1ccc(Br)cc1C1C=C(c2ccc(Br)s2)Nc2ncnn21 (stereo not drawn) do in these assays?
PPARg SRC2 recr: 51.1*; SRC3 TRFRET art: 3060*; TR-FRET SRC-2 ct: 2711*; PPARg SRC-3 ag: 31.9*; PPARg SRC1 recr: 46.3*; SRC1 TRFRET art: 3232*; PPARg SRC2 conf: 53.8*; PPARg SRC1 ag: 35.2*; PPARg SRC3 conf: 38.7*

How did O=C(Nc1nc2c(s1)COc1ccccc1-2)c1cccs1 do in these assays?
PPARg SRC2 recr: 27.0*; TR-FRET SRC-2 ct: 2118*; PPARg SRC-3 ag: 15.1; PPARg SRC1 recr: 18.6; PPARg SRC2 conf: 41.4*; PPARg SRC1 ag: 31.5*; PPARg SRC3 conf: 28.0*

What do the screens show for `CNC(=S)N1N=C(c2ccc(C)cc2)CC1c1ccc(OC)cc1` (stereo not drawn)?
PPARg SRC2 recr: 10.9; TR-FRET SRC-2 ct: 1903; PPARg SRC-3 ag: 11.1; PPARg SRC1 recr: 11.2

Results for Cc1ccsc1/C=N/NC(=O)C(=O)NCC(C)C ?
PPARg SRC2 recr: 1.7; SRC3 TRFRET art: 1615; TR-FRET SRC-2 ct: 1564; PPARg SRC-3 ag: 5.2; PPARg SRC1 recr: -0.4; SRC1 TRFRET art: 1869

Results for CCOC(=O)c1sc(NC(=O)c2ccco2)nc1-c1ccccc1 ?
PPARg SRC2 recr: 3.7; TR-FRET SRC-2 ct: 1718; PPARg SRC-3 ag: 31.8*; PPARg SRC1 recr: 26.4*; PPARg SRC2 conf: 31.7*; PPARg SRC1 ag: 19.5; PPARg SRC3 conf: 17.3

Results for CN(C)c1ccc(C=Nc2ccc(N(C)C)cc2)cc1 ?
PPARg SRC2 recr: 95.2*; TR-FRET SRC-2 ct: 2825*; PPARg SRC-3 ag: 103.7*; PPARg SRC1 recr: 68.8*; PPARg SRC2 conf: 5.1; PPARg SRC1 ag: 3.5; PPARg SRC3 conf: 5.1

Results for CCCC1O[C@@H]2CC3C4CCC5=CC(=O)C=C[C@]5(C)C4C(OC(C)=O)C[C@]3(C)[C@]2(C(=O)COC(C)=O)O1 (stereo partly drawn) ?
PPARg SRC2 recr: 38.2*; TR-FRET SRC-2 ct: 1573; PPARg SRC-3 ag: 47.1*; PPARg SRC1 recr: 60.4*; PPARg SRC2 conf: 41.9*; PPARg SRC1 ag: 49.0*; PPARg SRC3 conf: 48.1*

How did O=C(O)Cc1cc(C(=O)Nc2ccc(Br)cc2)sc1-c1ccccc1 do in these assays?
PPARg SRC2 recr: 22.5*; SRC3 TRFRET art: 2260*; TR-FRET SRC-2 ct: 2211*; PPARg SRC-3 ag: 16.1; PPARg SRC1 recr: 33.1*; SRC1 TRFRET art: 2611*; PPARg SRC2 conf: 16.3; PPARg SRC1 ag: 15.4; PPARg SRC3 conf: 11.0

Results for O=c1c2cn[nH]c2nc(SCc2ccccc2F)n1-c1ccc(Br)cc1 ?
PPARg SRC2 recr: -0.8; SRC3 TRFRET art: 1579; TR-FRET SRC-2 ct: 1610; PPARg SRC-3 ag: 3.2; PPARg SRC1 recr: 7.2; SRC1 TRFRET art: 1760

What do the screens show for `CC(=O)Sc1nc(-c2ccccc2)[nH]c1S(=O)(=O)c1ccc(C)cc1`?
PPARg SRC2 recr: 11.4; SRC3 TRFRET art: 1554; TR-FRET SRC-2 ct: 1637; PPARg SRC-3 ag: 37.2*; PPARg SRC1 recr: 22.4*; SRC1 TRFRET art: 1927; PPARg SRC2 conf: 11.4; PPARg SRC1 ag: 21.2*; PPARg SRC3 conf: 18.4

Results for C(=Nc1cccc2c(N=Cc3ccco3)cccc12)c1ccco1 ?
PPARg SRC2 recr: 22.5*; SRC3 TRFRET art: 1941; TR-FRET SRC-2 ct: 1870; PPARg SRC-3 ag: 19.7; PPARg SRC1 recr: 25.5*; SRC1 TRFRET art: 2290; PPARg SRC2 conf: 8.7; PPARg SRC1 ag: 5.8; PPARg SRC3 conf: 6.4

How did O=C1C=C(c2cccs2)CC(c2cccs2)C1n1cnc([N+](=O)[O-])c1 (stereo not drawn) do in these assays?
PPARg SRC2 recr: 20.2; TR-FRET SRC-2 ct: 1790; PPARg SRC-3 ag: 26.0*; PPARg SRC1 recr: 11.7; PPARg SRC2 conf: 17.8; PPARg SRC1 ag: 19.7*; PPARg SRC3 conf: 11.7

What do the screens show for `CC(=O)Nc1ccc(Nc2nc(-c3ccccc3)nc3ccccc23)cc1`?
PPARg SRC2 recr: -4.5; SRC3 TRFRET art: 1577; TR-FRET SRC-2 ct: 1370; PPARg SRC-3 ag: -1.1; PPARg SRC1 recr: -0.7; SRC1 TRFRET art: 1753

What do the screens show for `CCn1c(SCC(=O)NC2CCCCC2)nnc1-c1cccs1`?
PPARg SRC2 recr: -14.4; TR-FRET SRC-2 ct: 1351; PPARg SRC-3 ag: 3.5; PPARg SRC1 recr: -7.7

What do the screens show for `COC(=O)c1ccc(C(=O)OC)c(NC(=O)CCC(=O)O)c1`?
PPARg SRC2 recr: 3.2; TR-FRET SRC-2 ct: 1558; PPARg SRC-3 ag: -6.7; PPARg SRC1 recr: 6.7

How did N#Cc1cnn2ccc(-c3cc(N4CCOCC4)ccc3[N+](=O)[O-])nc12 do in these assays?
PPARg SRC2 recr: 0.5; SRC3 TRFRET art: 1517; TR-FRET SRC-2 ct: 1632; PPARg SRC-3 ag: 0.6; PPARg SRC1 recr: 9.1; SRC1 TRFRET art: 2007

How did CC(=O)Nc1cccc(NC(=O)c2cc(-c3cccnc3)nc3ccc(Br)cc23)c1 do in these assays?
PPARg SRC2 recr: -5.2; TR-FRET SRC-2 ct: 1508; PPARg SRC-3 ag: -12.4; PPARg SRC1 recr: -7.3

What do the screens show for `Fc1ccc2nc(Nc3nc4cc5c(cc4s3)OCO5)sc2c1`?
PPARg SRC2 recr: 4.2; SRC3 TRFRET art: 1305; TR-FRET SRC-2 ct: 1428; PPARg SRC-3 ag: -8.1; PPARg SRC1 recr: -5.7; SRC1 TRFRET art: 1631

What do the screens show for `COc1cccc(C2C=C(c3ccc(Br)s3)Nc3ncnn32)c1OC` (stereo not drawn)?
PPARg SRC2 recr: 26.6*; SRC3 TRFRET art: 2570*; TR-FRET SRC-2 ct: 2137*; PPARg SRC-3 ag: 16.8; PPARg SRC1 recr: 32.8*; SRC1 TRFRET art: 3079*; PPARg SRC2 conf: 57.1*; PPARg SRC1 ag: 48.0*; PPARg SRC3 conf: 36.2*

What do the screens show for `CCCCCn1c(CN2CCN(C)CC2)nc2c1c(=O)n(C)c(=O)n2C`?
PPARg SRC2 recr: 11.4; TR-FRET SRC-2 ct: 1775; PPARg SRC-3 ag: 26.2*; PPARg SRC1 recr: 5.2; PPARg SRC2 conf: 2.5; PPARg SRC1 ag: 3.2; PPARg SRC3 conf: 0.9

Results for Cc1nc(C)n(CC(=O)N2CCCC(C(=O)c3ccc(C(F)(F)F)cc3)C2)n1 (stereo not drawn) ?
PPARg SRC2 recr: 3.4; SRC3 TRFRET art: 1776; TR-FRET SRC-2 ct: 1483; PPARg SRC-3 ag: -1.2; PPARg SRC1 recr: 7.5; SRC1 TRFRET art: 1972

How did Cn1c(=O)cc(SCC(=O)NCc2ccco2)c2ccccc21 do in these assays?
PPARg SRC2 recr: 35.6*; TR-FRET SRC-2 ct: 2082*; PPARg SRC-3 ag: 37.6*; PPARg SRC1 recr: 27.8*; PPARg SRC2 conf: 33.2*; PPARg SRC1 ag: 22.3*; PPARg SRC3 conf: 21.1

How did COc1ccc(-c2cn3cccnc3n2)cc1Br do in these assays?
PPARg SRC2 recr: 1.3; SRC3 TRFRET art: 1496; TR-FRET SRC-2 ct: 1548; PPARg SRC-3 ag: 0.1; PPARg SRC1 recr: -0.2; SRC1 TRFRET art: 1584

What do the screens show for `O=C(NCc1nc2ccccc2[nH]1)c1ccc(S(=O)(=O)N2CCOCC2)cc1`?
PPARg SRC2 recr: 5.5; TR-FRET SRC-2 ct: 1535; PPARg SRC-3 ag: 1.2; PPARg SRC1 recr: 3.3
